From PubChem BioAssay
Most compounds without a hit are left out; they make up all but 8% or so of the library.
HCV inh: blocks hepatitis C virus; Potency, µM (doses to about 41.8 µM), actives largely listed as inhibitors; Huh7.5.1 HCVcc-Cre infection, luciferase reporter, 44 h; 340,000 compounds, 3.4% hits; active means well fitted inhibition curve with a large enough effect; inconclusive means small, poorly fitted or top-dose-only effect, or another doubt; inactive means no such curve, though single readings can be large or run the other way
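Luciferase read-out (15 sec integration) after a 15 min room-temperature substrate step quantifies HCVcc-Cre infection. Cells, 1,000 per well, had compound added 4 h post-plating, then virus at ~0.5 moi, and were cultured 44 h.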
SARS PLpro yeast: SARS-CoV PLP inhibition in yeast; S. cerevisiae expressing SARS-CoV PLpro, growth rescue; Potency, µM (titrated, usually from 32.9 µM), most hits filed as activators; 330,000 compounds, 0.19% hits; AID 485353; calls by dose curve; further: nearly all actives have a fitted effect of over 55% in size
Marburg entry inh: blocks Marburg virus binding to or entry into cells; Marburg virus pseudotyped entry inhibition, cell reporter; Potency, µM (highest dose often 37.8 µM), most hits filed as inhibitors; 300,000 compounds, 1.8% hits; calls by dose curve; tested in HEK293 cells
FMDV inh: foot and mouth disease virus antiviral activity; FMDV antiviral cell-based qHTS; 410,000 compounds, 1.2% hits; Potency, µM (doses to about 57.9 µM), actives largely listed as inhibitors; calls by dose curve; tested in HEK293T cells; further: read-out not given here; nearly all actives have a fitted effect of over 45% in size
HCMV inh: blocks human cytomegalovirus replication. HFF cells, HCMV-luciferase reporter, 72 h; hits give low values. 410,000 compounds, 4.5% hits. activity change, negative = inhibition, % at 57.5 µM. AID 1259415; in the data active means activity change below about -60%; inconclusive means no clear call, values can overlap the other calls; inactive means above about -39%
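After 16 h attachment at 37C, HFF cells received test compound and HCMV-luciferase (1 PFU/cell); reporter luminescence read 72 h later, data normalized against buffer-only and known inhibitor Salinomycin.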
Lassa entry inh: inhibitors of Lassa virus binding or cell entry. 300,000 compounds, 1.2% hits. Potency, µM (series often up to 37.9 µM), hits mostly inhibitors. Lassa virus pseudotype entry inhibition, cell reporter; calls by dose curve; tested in HEK293 cells; further: nearly all actives have a fitted effect of over 50% in size
Numbers stand for hits; . = inactive; ? = inconclusive; / = not tested or not shown.

SMILES	HCV inh	SARS PLpro yeast	Marburg entry inh	FMDV inh	HCMV inh	Lassa entry inh
COC(=O)Nc1nc2ccc(SC(C)C)cc2[nH]1	?	/	/	.	-81.7	/
Cc1c(C(=O)NCc2ccccc2Cl)sc2ncnc(NCC3CCCO3)c12 (centres undefined)	/	/	/	.	/	/
CN1CCN(CCCNC(=O)c2ccc3c(Cl)c4c(nc3c2)CCCC4)CC1	10µM	.	/	.	?	/
O=C(CCC1N=C2c3ccccc3N=C(SCc3ccc(F)cc3)N2C1=O)NC1CCCCC1 (centres undefined)	/	/	/	?	.	.
CCC(C)NC(=O)CCC(=O)OC1O[C@H]2OC3(C)CC[C@H]4[C@H](C)CCC(C1C)C24OO3 (some centres undefined)	?	.	/	.	-76	/
COc1ccc(CCC(=O)Nc2cc(Cl)ccc2OC)cc1	?	.	.	/	.	?
CCOc1nc2c(c(=O)n(C)c(=O)n2C)n1Cc1ccccc1Cl	?	.	.	.	-93	.
O=C(Nc1ccc(Cl)c(S(=O)(=O)N2CCOCC2)c1)c1ccc2c(c1)OCO2	10µM	.	10µM	32µM	?	?
CC(C)CN(Cc1cc(=O)oc2cc(-c3ccccc3)c(O)cc12)CC(C)C	14µM	.	/	.	.	/
CCC1C=CC=CC[C@H](C)[C@@H](O)[C@](C)(O)C(=O)[C@@H](C)[C@H](O)[C@@H](C)C(=O)[C@H](C)[C@@H](O)[C@H](C)C=CC(=O)OC2[C@@H](C)C(CC1)OC1(CC[C@@H](C)C(C[C@H](C)O)O1)[C@@H]2C (some centres undefined)	0.89µM	.	/	/	/	/
COC(=O)c1c(C)nn(-c2ccc(F)cc2)c1-n1cccc1	/	/	.	.	?	.
COc1ccc(Cn2c(=O)[nH]c3cc(C(=O)NC4CCN(Cc5ccccc5)CC4)ccc32)cc1	10µM	.	9.2µM	?	.	.
CCOC(=O)C1CCCN(C(=O)c2oc3ccccc3c2C)CC1 (centres undefined)	/	/	/	.	.	/
COc1ccc2c(c1)[C@@H](NC(=O)OCc1ccccc1)[C@H](C)[C@@H](C(C)C)N2	/	/	/	/	.	/
CC(C)C(NS(C)(=O)=O)c1nnc2n1CCN(Cc1ccnc3ccccc13)CC2 (centres undefined)	/	/	/	.	/	/
COc1ccc(NS(=O)(=O)c2cccc(C(=O)NCC3(N4CCCCC4)CCCCC3)c2)cc1	.	.	?	.	.	.
CCc1ccccc1NC(=O)Cc1c(C(=O)O)[nH]c2ccc(Cl)cc12	/	/	.	.	.	.
COc1ccc(-c2cnc3c(NC=O)cc(-c4ccccc4OC)cn23)cc1OC	/	/	/	?	-80	/
Cn1c(Oc2ccc(F)cc2)nc2c1c(=O)n(Cc1ccccc1Cl)c(=O)n2C	/	/	?	18µM	.	?
CC(NC(=O)c1ccco1)c1nnc2n1CCN(Cc1ccc(N3CCCC3)cc1)CC2 (centres undefined)	/	/	/	.	/	/
Cc1ccc(C(=O)NNC(=O)c2ccoc2C)s1	.	.	.	.	-98.4	?
COc1cccc(/C=N/NC(=O)c2ccc([N+](=O)[O-])cc2Cl)c1O	?	?	?	.	.	15µM
COC(=O)C1=C(C)N(Cc2cccc(C(F)(F)F)c2)C(=NCc2ccccc2C(F)(F)F)NC1c1cccc(F)c1 (centres undefined)	/	/	/	/	-78	/
CC(=O)c1ccc(NC(=O)CSc2nnc3ccc(-c4ccc(Br)cc4)nn23)cc1	/	/	/	.	.	.
COc1ccc(C(=O)Nc2ccc(Cl)c(S(=O)(=O)N3CCOCC3)c2)cc1	8.9µM	.	?	25µM	-76	?
SMILES	HCV inh	SARS PLpro yeast	Marburg entry inh	FMDV inh	HCMV inh	Lassa entry inh
COc1cc2cc(C#N)c(SCC(=O)Nc3cc(C)on3)nc2cc1OC	.	.	.	.	.	.
Cc1cc(C)cc(Nc2nc(-c3ccc(S(=O)(=O)N4CCCC4)cc3)cs2)c1	10µM	.	?	?	-77	?
COC(=O)C1=C(c2cc3ccccc3o2)C[C@@H]2CC[C@H]1N2C(=O)N1CCCC1	?	/	/	.	-60	/
CCOc1ccc(NS(=O)(=O)c2cccc(C(=O)NCC3(N(C)C)CCCCC3)c2)cc1	?	.	11µM	.	.	?
Cc1ccc(NC(=O)CSc2ccc(-c3sc(-c4ccccc4)nc3C)nn2)cc1F	/	/	/	.	.	.
O=C(NN=Cc1cccc(O)c1O)c1ccccc1	/	/	/	.	-94	/
CCOC(=O)c1ccc(NC(=O)CS(=O)(=O)Cc2nc(-c3ccc(C)cc3)oc2C)cc1	/	/	?	.	.	.
COc1ccc(/C=N/NC(=O)c2ccc(-c3ccccc3)cc2)cc1O	?	.	.	?	-60	?
CCC(C)C(NC(=O)CCCNC(=O)CCC(=O)OC1O[C@H]2OC3(C)CC[C@H]4[C@H](C)CCC(C1C)C24OO3)C(=O)O (some centres undefined)	/	.	/	/	.	/
CC1(C)CC2C1CC[C@]1(C)CCC3C(C(=O)O)CC(=O)O[C@]32C1 (some centres undefined)	/	/	/	.	/	/
CCCSc1ccc2nc(NC(=O)OC)[nH]c2c1	.	.	?	.	.	2.06µM
CCN(CC)CCOC(=O)C1(c2ccccc2)CCCC1	?	.	.	/	.	.
CCCCn1nnnc1C(C1CC1)N1C(=O)C(=O)c2ccccc21 (centres undefined)	/	/	/	/	.	/
COc1cccc(/C=N/NC(=O)c2[nH]c(C)c(C(=O)N/N=C/c3cccc(OC)c3O)c2C)c1O	?	?	8.9µM	.	.	?
CCOc1ccc(C(=O)Nc2cc(-c3nc4ccccc4o3)ccc2C)cc1Cl	/	/	/	.	.	.
Cc1ccc(C)c(N2CCN(C(=O)c3cc4c(=O)n(Cc5cccs5)ccc4nc3C)CC2)c1	/	/	/	.	.	?
